Values joined by “and” are separate entries in the source; they are usually repeats but may differ in a detail not shown here. Identical values can stand only once. In all, about 5,500 compounds went through this assay and about 2,000 (36%) were called active. About 18% were inconclusive and are not listed. Rule as the data show it: active = normalized growth mostly below about 0.91 (no sharp cut-off); inconclusive = no clear call, values can overlap the other calls; inactive = mostly above about 0.92. This is one part of the list.
Experiment: chemical genetic growth profiling, strain panel (AID 1159580);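 also: tested at 20 µM; growth read once vehicle control cultures reached saturation at 30 °C; 1 = growth at the plate median or of vehicle wells; lower values mean less growth of the strain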
Settings: S. cerevisiae deletion strains, growth OD

Measured: normalized growth

COc1cc2cc[n+]3cc4c(OC)c(OC)ccc4cc3c2cc1OC
inactive: locus YAL013W, strain DEP1, hits give low values 0.996 | locus YAL021C, strain ccr4, hits give low values 0.99 | locus YAL026C, strain drs2, hits give low values 0.97 | locus YAL030W, strain snc1, hits give low values 0.965 | locus YBL061C, strain skt5, hits give low values 0.971 | locus YBR009C, strain hhf1, hits give low values 0.984 | locus YBR021W, strain FUR4, hits give low values 1.03 | locus YBR023C, strain chs3, hits give low values 0.977 | locus YBR171W, strain sec66, hits give low values 0.975 | locus YBR229C, strain ROT2, hits give low values 0.99 | locus YBR231C, strain swc5, hits give low values 0.983 | locus YBR279W, strain paf1, hits give low values 0.982 | locus YCL011C, strain gbp2, hits give low values 0.963 | locus YCL016C, strain dcc1, hits give low values 0.976 | locus YCL029C, strain bik1, hits give low values 0.983 | locus YCL061C, strain MRC1, hits give low values 0.987 | locus YCL069W, strain vba3, hits give low values 0.981 | locus YCR088W, strain abp1, hits give low values 0.982 | locus YDL005C, strain med2, hits give low values 0.957 | locus YDL035C, strain GPR1, hits give low values 0.975 | locus YDL040C, strain nat1, hits give low values 0.985 | locus YDL074C, strain BRE1, hits give low values 0.977 | locus YDL101C, strain DUN1, hits give low values 0.98 | locus YDL134C, strain PPH21, hits give low values 0.985 | locus YDL192W, strain arf1, hits give low values 0.986 | locus YDR001C, strain nth1, hits give low values 0.964 | locus YDR069C, strain doa4, hits give low values 0.981 | locus YDR101C, strain arx1, hits give low values 0.978 | locus YDR137W, strain rgp1, hits give low values 0.977 | locus YDR150W, strain NUM1, hits give low values 0.954 | locus YDR159W, strain sac3, hits give low values 0.982 | locus YDR162C, strain NBP2, hits give low values 0.99 | locus YDR195W, strain ref2 0.949 | locus YDR297W, strain sur2, hits give low values 0.979 | locus YDR318W, strain mcm21, hits give low values 0.969 | locus YDR334W, strain swr1, hits give low values 0.944 | locus YDR335W, strain msn5, hits give low values 0.98 | locus YDR388W, hits give low values 0.989 | locus YDR392W, strain spt3, hits give low values 0.927 | locus YDR502C, strain sam2, hits give low values 0.98 | locus YEL003W, strain gim4, hits give low values 0.974 | locus YEL037C, strain rad23, hits give low values 0.967 | locus YEL061C, strain CIN8 (second series), hits give low values 0.976 | locus YEL061C, strain CIN8, hits give low values 0.996 | locus YER015W, strain faa2, hits give low values 0.971 | locus YER016W, strain bim1, hits give low values 0.974 | locus YER110C, hits give low values 0.962 | locus YER111C, strain swi4, hits give low values 0.972 | locus YER155C, strain BEM2 (second series), hits give low values 0.976 | locus YER155C, strain BEM2, hits give low values 1.01 | locus YER167W, strain BCK2, hits give low values 0.978 | locus YFR010W, strain ubp6, hits give low values 0.952 | locus YGL078C, strain dbp3, hits give low values 0.979 | locus YGL086W, strain mad1, hits give low values 0.975 | locus YGL167C, strain pmr1, hits give low values 0.973 | locus YGL173C, strain kem1, hits give low values 0.954 | locus YGL227W, strain vid30, hits give low values 0.973 | locus YGL240W, strain doc1, hits give low values 0.987 | locus YGL248W, strain PDE1, hits give low values 0.99 | locus YGL253W, strain hxk2, hits give low values 0.974 | locus YGR078C, strain PAC10, hits give low values 0.986 | locus YGR135W, strain pre9, hits give low values 1 | locus YGR229C, strain SMI1, hits give low values 1.01 | locus YGR252W, strain gcn5, hits give low values 0.93 | locus YHR013C, strain ard1, hits give low values 0.945 | locus YHR027C, strain rpn1, hits give low values 0.967 | locus YHR030C, strain SLT2, hits give low values 0.982 and 1.02 | locus YHR079C, strain IRE1 (second series), hits give low values 0.977 | locus YHR079C, strain IRE1, hits give low values 1.04 | locus YHR094C, strain hxt1, hits give low values 0.969 | locus YHR129C, strain ARP1, hits give low values 0.945 | locus YHR142W, strain chs7, hits give low values 0.932 | locus YHR200W, strain rpn10, hits give low values 0.965 | locus YIL066C, strain RNR3, hits give low values 0.974 | locus YIL073C, strain SPO22, hits give low values 0.875 | locus YIL125W, strain kgd1, hits give low values 0.965 | locus YIR030C, strain dcg1, hits give low values 0.98 | locus YJL092W, strain hpr5, hits give low values 0.978 | locus YJL095W, strain BCK1 (second series), hits give low values 0.993 | locus YJL095W, strain BCK1, hits give low values 0.994 and 0.984 | locus YJL115W, strain asf1, hits give low values 0.936 | locus YJL129C, strain trk1, hits give low values 0.94 | locus YJL134W, strain LCB3, hits give low values 0.973 | locus YJL154C, strain vps35, hits give low values 0.967 | locus YJL164C, strain tpk1, hits give low values 1 | locus YJL166W, strain qcr8, hits give low values 0.984 | locus YJL168C, strain set2, hits give low values 0.98 | locus YJL187C, strain SWE1 (second series), hits give low values 0.976 | locus YJL187C, strain SWE1, hits give low values 0.988 | locus YJR043C, strain POL32, hits give low values 0.96 | locus YJR066W, strain TOR1, hits give low values 0.976

From PubChem BioAssay AID1159580 (chemical genetic matrix, 2015)
